Biological target: Gsc (Drosophila melanogaster, UniProt P54366 267-356)
Experiment: FP; 33 mM phosphate pH 7.0, 90 mM NaCl, 0.01% Tween 20, 0.1 mM DTT, 0.5% agarose; room temperature
Conditions: tags: N-GST (pGEX-6P-1, kept); dsDNA, one strand shown

Gsc, sequence (P54366 267-356): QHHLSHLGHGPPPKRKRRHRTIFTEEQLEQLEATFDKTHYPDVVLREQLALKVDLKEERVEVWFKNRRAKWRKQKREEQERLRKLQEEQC

Question: How did the binding signal turn out when AATTAATCCGAA was run?
Answer: 1.15 Kd / Kd of best base at the position

Question: How did the binding signal turn out when AATTAATCCGAC was run?
Answer: 1.04 Kd / Kd of best base at the position

Question: How did the binding signal turn out when AACTAATCCGAT was run?
Answer: 2.52 Kd / Kd of best base at the position

Question: AATTAGTCCGAT was tested. Which binding signal did it give?
Answer: 10.6 Kd / Kd of best base at the position

Question: Which binding signal does the source give for AATGAATCCGAT here?
Answer: 42.9 Kd / Kd of best base at the position

Question: Which binding signal does the source give for AATTAAGCCGAT here?
Answer: 4.74 Kd / Kd of best base at the position

Question: AATTAATCCGGT was tested. Which binding signal did it give?
Answer: 1.99 Kd / Kd of best base at the position

Question: With AATTAATCCAAT as the sequence, how does the binding signal read?
Answer: 1.29 Kd / Kd of best base at the position

Question: Which binding signal does the source give for AATTGATCCGAT here?
Answer: 12.6 Kd / Kd of best base at the position

Question: Which binding signal does the source give for AATTAATCAGAT here?
Answer: 1.75 Kd / Kd of best base at the position

Question: Which binding signal does the source give for AGTTAATCCGAT here?
Answer: 4.01 Kd / Kd of best base at the position

Question: How did the binding signal turn out when AATTAATGCGAT was run?
Answer: 9.37 Kd / Kd of best base at the position

Question: For AATTAATCCGAT, which Kd is on record?
Answer: ~3.8 nM

Question: With AATAAATCCGAT as the sequence, how does the binding signal read?
Answer: 8.9 Kd / Kd of best base at the position

Question: Which binding signal does the source give for AATTAAACCGAT here?
Answer: 9.22 Kd / Kd of best base at the position

Question: How did the binding signal turn out when AAATAATCCGAT was run?
Answer: 4.25 Kd / Kd of best base at the position

Question: AATTAATCTGAT was tested. Which binding signal did it give?
Answer: 1.95 Kd / Kd of best base at the position

Question: AATTAATCCTAT was tested. Which binding signal did it give?
Answer: 2.32 Kd / Kd of best base at the position

Question: GATTAATCCGAT was tested. Which binding signal did it give?
Answer: 1.37 Kd / Kd of best base at the position

Question: For AATTAATCCCAT, which binding signal is on record?
Answer: 1.16 Kd / Kd of best base at the position

Question: Which binding signal does the source give for ATTTAATCCGAT here?
Answer: 3.67 Kd / Kd of best base at the position

Question: For AATTATTCCGAT, which binding signal is on record?
Answer: 24.5 Kd / Kd of best base at the position

Question: How did the binding signal turn out when AATTCATCCGAT was run?
Answer: 36.4 Kd / Kd of best base at the position

Question: How did the binding signal turn out when TATTAATCCGAT was run?
Answer: 2.48 Kd / Kd of best base at the position

Question: AATTAATACGAT was tested. Which binding signal did it give?
Answer: 9.77 Kd / Kd of best base at the position

Question: For CATTAATCCGAT, which binding signal is on record?
Answer: 4.41 Kd / Kd of best base at the position

Question: ACTTAATCCGAT was tested. Which binding signal did it give?
Answer: 10.4 Kd / Kd of best base at the position

Question: Which binding signal does the source give for AATTAATCGGAT here?
Answer: 3.62 Kd / Kd of best base at the position

Question: AATTAATCCGCT was tested. Which binding signal did it give?
Answer: 3.18 Kd / Kd of best base at the position

Question: For AAGTAATCCGAT, which binding signal is on record?
Answer: 4.46 Kd / Kd of best base at the position

Question: How did the binding signal turn out when AATTAATCCGAG was run?
Answer: 1.56 Kd / Kd of best base at the position

Question: AATTAATTCGAT was tested. Which binding signal did it give?
Answer: 3.3 Kd / Kd of best base at the position

Question: With AATTTATCCGAT as the sequence, how does the binding signal read?
Answer: 12.6 Kd / Kd of best base at the position

Question: How did the binding signal turn out when AATTAACCCGAT was run?
Answer: 13.1 Kd / Kd of best base at the position

Question: AATTACTCCGAT was tested. Which binding signal did it give?
Answer: 24.4 Kd / Kd of best base at the position

Question: AATTAATCCGTT was tested. Which binding signal did it give?
Answer: 1.04 Kd / Kd of best base at the position

Biological target: T1, Optix (Drosophila melanogaster, UniProt Q95RW8 139-229)
T1 sequence: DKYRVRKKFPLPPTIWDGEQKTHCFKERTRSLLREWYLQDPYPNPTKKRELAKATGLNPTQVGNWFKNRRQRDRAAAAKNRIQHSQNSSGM
Experiment: as above
Conditions: tags: N-GST (pGEX-6P-1, kept); dsDNA, one strand shown

Question: For AGAGTGATTGCT, which binding signal is on record?
Answer: 49 Kd / Kd of best base at the position

Question: How did the binding signal turn out when AGAGAGATAGCT was run?
Answer: 9.88 Kd / Kd of best base at the position

Question: AGAGTGATAGTT was tested. Which binding signal did it give?
Answer: 5.68 Kd / Kd of best base at the position

Question: Which Kd does the source give for AGAGTGATAGCT here?
Answer: ~5 nM
